According to PubChem BioAssay (NCATS):
Records with an inconclusive call do not appear. Calls of active or inactive are those of the source. Calls come from the whole dose curve; as a rule, active = well fitted curve in the direction sought with a large enough effect; inconclusive = small, poorly fitted or top-dose-only effect, or another doubt; inactive = no such curve, though single readings can be large; an effect the other way counts as inactive or inconclusive.

Key:
[1] = Primary fluorescence-based thiol-reactive (MSTI) qHTS assay for identification of artifact compounds. (AID 1845221);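 note: series mostly up to about 54 µM; thiol-reactive compounds lower the probe fluorescence signal; nearly all actives have a fitted effect of over 65% in size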
In short: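 One-hour, room-temperature, dark incubation of compound with 4 uM MSTI in PBS (pH 7.4, 2% DMSO) precedes a fluorescence read at 525 nm excitation, 598 nm emission; Hill-equation fitting yields concentration-response values.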

[2] = test system: Nanoluciferase (engineered Oplophorus gracilirostris luciferase); test: Primary Nanoluciferase (NLuc) qHTS assay for identification of artifact compounds. (AID 1845222);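 note: NLuc secreted into diluted conditioned medium of S16 cells; series mostly up to about 54 µM; 0% = DMSO and -100% = no enzyme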
In short: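 NLuc from S16 cell medium (1:55) plus test compounds, 15 min, room temperature. Luminescence after Nano-Glo (1:100) addition, 5 min.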

[3] = Primary redox qHTS assay for identification of artifact compounds. (AID 1845223);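 note: 0% = DMSO and 100% = reference compound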
In short: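 Amplex Red (25 uM) and HRP (250 mU/mL) in HBSS, with compounds for 15 min, then 250 uM DTT for 30 min, room temperature, dark. Fluorescence 525/598 nm read; normalized to DMSO and 10 uM DA3003; Hill fit.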

CCN[C@@H]1C[C@H](N)[C@@H](O[C@H]2OC(CN)=CC[C@H]2N)[C@H](O)[C@H]1O[C@H]1OC[C@](C)(O)[C@H](NC)[C@H]1O
inactive: Potency [1] | Potency [2] | Potency [3]

C=CC1(C)C=C2C(O)CC3C(C)(C(=O)O)CCCC3(C)C2CC1 (centres undefined)
inactive: Potency [1] | Potency [2] | Potency [3]

CC1CCC2(NC1)OC1C(=O)C3C4CCC5CC(O[C@@H]6O[C@H](CO)[C@@H](O)[C@H](O)[C@H]6O[C@@H]6O[C@@H](C)[C@H](O)[C@@H](O)[C@H]6O)CCC5(C)C4CCC3(C)C1C2C (some centres undefined)
inactive: Potency [1] | Potency [2] | Potency [3]

COc1cc(C2Oc3c(OC)cc(/C=C/C(=O)OC[C@H]4O[C@@H](OC(C)(C)C(=O)O)[C@H](O)[C@@H](O)[C@@H]4O)cc3C2CO)ccc1O (some centres undefined)
inactive: Potency [1] | Potency [2] | Potency [3]

CC1(C)CC[C@]2(C(=O)O[C@@H]3O[C@H](CO)[C@@H](O)[C@H](O)[C@H]3O)CC[C@]3(C)C(=CCC4[C@@]5(C)C[C@@H](O)[C@H](O)C(CO)(CO)C5CC[C@]43C)C2[C@@H]1O (some centres undefined)
inactive: Potency [1] | Potency [2] | Potency [3]

C[C@]12CCC[C@](C)(C(=O)O)C1CCC13C=C(CO)C(CCC12)C3 (some centres undefined)
inactive: Potency [1] | Potency [2] | Potency [3]

CC1(C)CCC(C)(C)c2cc([C@@H](O)C(=O)Nc3ccc(C(=O)O)cc3F)ccc21
inactive: Potency [1] | Potency [2] | Potency [3]

CC[C@H](/C=C/[C@@H](C)[C@H]1CC[C@H]2[C@@H]3CC=C4C[C@@H](O)CC[C@]4(C)[C@H]3CC[C@]12C)C(C)C
inactive: activity change, negative = thiol reactive [1] -7.95% [at 6.41 µM] | activity, negative = inhibition [2] 1.22% [at 6.45 µM] | redox activity (% of DA3003) [3] -0.124% [at 6.41 µM]
